# Assay results as given in the supplement of paper PMC10037445.
# Where “and” joins values, the source holds several entries; their conditions need not be identical. Equal entries are not always repeated. Whole data set: some 2,900 compounds, median “NF-kB SEAP reporter activity, fold change vs agonist alone” near 0.99, cut for the highest 2% near 2.6. The sample holds the highest values, similar compounds and a random draw of the others, so the mix is not that of the screen.
# Assays:
# RAW-Dual [1] = test: NF-kB SEAP reporter activity, fold change vs agonist alone; cytotoxicity flag (confluency mask): not cytotoxic; higher = enhanced NF-kB activity
# In short: (§1)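 Library stock was pin-tooled at 50 nL into 384-well plates of RAW-Dual macrophages (50,000 cells/well, DMEM), followed 1 h later by a PRR agonist, and the cells were kept at 37 °C, 5% CO2. Supernatant collected after 20 hours was read for IRF by QuantiLuc luminescence and for NF-κB by QuantiBlue absorbance at 620 nm. Reporter activity is fold change over agonist-alone wells, and a well counted as cytotoxic when its IncuCyte confluency was below 70% of agonist controls in both mask sets.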
# RAW-Dual [2] = test: NF-kB SEAP reporter activity, fold change vs agonist alone; higher = enhanced NF-kB activity; conditions: library stock concentration (final ~1000-fold dilution): 10 mM
# In short: as §1
# RAW-Dual [3] = test: NF-kB SEAP reporter activity, fold change vs agonist alone; cytotoxicity flag (confluency mask): cytotoxic (confluency <70% of control); higher = enhanced NF-kB activity
# In short: as §1
# [4] = agonist: ODN 1826 (TLR9) 0.5 ug/mL
# [5] = agonist: Pam2CSK4 (TLR2/6) 0.1 ug/mL
# [6] = agonist: Pam3CSK4 (TLR2/1) 0.1 ug/mL
# [7] = cytotoxicity flag (confluency mask): not cytotoxic, agonist: Imiquimod (TLR7) […]
# [8] = cytotoxicity flag (confluency mask): not cytotoxic, agonist: MPLA (TLR4) […]
# [9] = cytotoxicity flag (confluency mask): cytotoxic (confluency <70% of control), agonist: Imiquimod (TLR7) […]
# [10] = cytotoxicity flag (confluency mask): cytotoxic (confluency <70% of control), agonist: MPLA (TLR4) […]
structure (smiles),measurement,setting,value
COc1ccc(CNC(=O)CCl)cc1OC (library stock concentration (final ~1000-fold dilution): 10 mM),NF-kB SEAP reporter activity,RAW-Dual [1]; agonist: LPS (TLR4) 0.1 ug/mL,0.67
same,NF-kB SEAP reporter activity,RAW-Dual [1]; [4],0.674
same,NF-kB SEAP reporter activity,RAW-Dual [1]; [5],0.728
same,NF-kB SEAP reporter activity,RAW-Dual [1]; [6],0.679
COc1ccc(CNC(=O)CCl)cc1OC,NF-kB SEAP reporter activity,RAW-Dual [2]; [7],1.02
same,NF-kB SEAP reporter activity,RAW-Dual [2]; [8],0.962
COc1cc(OC)c(C=CS(=O)(=O)Cc2ccc(OC)c(NCC(=O)O)c2)c(OC)c1 (library stock concentration (final ~1000-fold dilution): 10 mM),NF-kB SEAP reporter activity,RAW-Dual [1]; agonist: LPS (TLR4) 0.1 ug/mL,4.24
same,NF-kB SEAP reporter activity,RAW-Dual [1]; [4],3.24
same,NF-kB SEAP reporter activity,RAW-Dual [1]; [5],2.21
same,NF-kB SEAP reporter activity,RAW-Dual [1]; [6],2.56
CC(=O)C1CCC2C3CCC4=CC(=O)CCC4(C)C3CCC12C (stereo not given) (library stock concentration (final ~1000-fold dilution): 10 mM),NF-kB SEAP reporter activity,RAW-Dual [1]; agonist: LPS (TLR4) 0.1 ug/mL,0.981
same,NF-kB SEAP reporter activity,RAW-Dual [1]; [4],1.06
same,NF-kB SEAP reporter activity,RAW-Dual [1]; [5],1.38
same,NF-kB SEAP reporter activity,RAW-Dual [1]; [6],1.51
CC(=O)C1CCC2C3CCC4=CC(=O)CCC4(C)C3CCC12C (stereo not given),NF-kB SEAP reporter activity,RAW-Dual [2]; [7],0.441
same,NF-kB SEAP reporter activity,RAW-Dual [2]; [8],1.06
O=C1CN(/N=C/c2ccc([N+](=O)[O-])o2)C(=O)N1,NF-kB SEAP reporter activity,RAW-Dual [2]; [7],0.924
same,NF-kB SEAP reporter activity,RAW-Dual [2]; [8],0.948
O=C1CN(/N=C/c2ccc([N+](=O)[O-])o2)C(=O)N1 (library stock concentration (final ~1000-fold dilution): 10 mM),NF-kB SEAP reporter activity,RAW-Dual [1]; agonist: LPS (TLR4) 0.1 ug/mL,1.09
same,NF-kB SEAP reporter activity,RAW-Dual [1]; [4],0.855
same,NF-kB SEAP reporter activity,RAW-Dual [1]; [5],1.1
same,NF-kB SEAP reporter activity,RAW-Dual [1]; [6],1.11
Cc1ccc(/C=N/NC(=O)c2ccccc2Oc2ccccc2)o1 (library stock concentration (final ~1000-fold dilution): 10 mM),NF-kB SEAP reporter activity,RAW-Dual [1]; agonist: LPS (TLR4) 0.1 ug/mL,1.08
same,NF-kB SEAP reporter activity,RAW-Dual [1]; [4],0.922
same,NF-kB SEAP reporter activity,RAW-Dual [1]; [5],0.955
same,NF-kB SEAP reporter activity,RAW-Dual [1]; [6],1.31
Cc1ccc(/C=N/NC(=O)c2ccccc2Oc2ccccc2)o1,NF-kB SEAP reporter activity,RAW-Dual [2]; [7],0.972
same,NF-kB SEAP reporter activity,RAW-Dual [2]; [8],1.09
O=C(N/N=C/c1ccc([N+](=O)[O-])o1)c1ccc(O)cc1,NF-kB SEAP reporter activity,RAW-Dual [2]; [9],2.58
same,NF-kB SEAP reporter activity,RAW-Dual [2]; [10],2.03
O=C(N/N=C/c1ccc([N+](=O)[O-])o1)c1ccc(O)cc1 (library stock concentration (final ~1000-fold dilution): 10 mM),NF-kB SEAP reporter activity,RAW-Dual [3]; agonist: LPS (TLR4) 0.1 ug/mL,3.8
same,NF-kB SEAP reporter activity,RAW-Dual [3]; [4],1.64
same,NF-kB SEAP reporter activity,RAW-Dual [3]; [5],1.38
same,NF-kB SEAP reporter activity,RAW-Dual [3]; [6],1.55
COC1/C=C\C=C(/C)C(=O)NC2=CC(=O)C(NCCN(C)C)=C(CC(C)CC(OC)C(O)C(C)/C=C(\C)C1OC(N)=O)C2=O.Cl (stereo not given),NF-kB SEAP reporter activity,RAW-Dual [2]; [7],0.497
same,NF-kB SEAP reporter activity,RAW-Dual [2]; [8],0.345
COC1/C=C\C=C(/C)C(=O)NC2=CC(=O)C(NCCN(C)C)=C(CC(C)CC(OC)C(O)C(C)/C=C(\C)C1OC(N)=O)C2=O.Cl (stereo not given) (library stock concentration (final ~1000-fold dilution): 10 mM),NF-kB SEAP reporter activity,RAW-Dual [1]; agonist: LPS (TLR4) 0.1 ug/mL,0.267
same,NF-kB SEAP reporter activity,RAW-Dual [1]; [4],0.313
same,NF-kB SEAP reporter activity,RAW-Dual [1]; [5],0.154
same,NF-kB SEAP reporter activity,RAW-Dual [1]; [6],0.199
CC(C)NCC(C(=O)N1CCN(c2ncnc3c2C(C)CC3O)CC1)c1ccc(Cl)cc1 (stereo not given),NF-kB SEAP reporter activity,RAW-Dual [2]; [7],1.27
same,NF-kB SEAP reporter activity,RAW-Dual [2]; [8],1.13
CC(C)NCC(C(=O)N1CCN(c2ncnc3c2C(C)CC3O)CC1)c1ccc(Cl)cc1 (stereo not given) (library stock concentration (final ~1000-fold dilution): 10 mM),NF-kB SEAP reporter activity,RAW-Dual [1]; agonist: LPS (TLR4) 0.1 ug/mL,0.942
same,NF-kB SEAP reporter activity,RAW-Dual [1]; [4],0.996
same,NF-kB SEAP reporter activity,RAW-Dual [1]; [5],1.15
same,NF-kB SEAP reporter activity,RAW-Dual [1]; [6],1.11
C=CC(=O)N1CCCC(n2nc(-c3ccc(Oc4ccccc4)cc3)c(C(N)=O)c2N)C1 (stereo not given),NF-kB SEAP reporter activity,RAW-Dual [2]; [7],0.67
same,NF-kB SEAP reporter activity,RAW-Dual [2]; [8],0.637
C=CC(=O)N1CCCC(n2nc(-c3ccc(Oc4ccccc4)cc3)c(C(N)=O)c2N)C1 (stereo not given) (library stock concentration (final ~1000-fold dilution): 10 mM),NF-kB SEAP reporter activity,RAW-Dual [1]; agonist: LPS (TLR4) 0.1 ug/mL,0.404
same,NF-kB SEAP reporter activity,RAW-Dual [1]; [4],0.546
same,NF-kB SEAP reporter activity,RAW-Dual [1]; [5],0.224
same,NF-kB SEAP reporter activity,RAW-Dual [1]; [6],0.272
Cl.NC(=O)c1cnc(NC2CCCCC2N)nc1Nc1cccc(-n2nccn2)c1 (stereo not given) (library stock concentration (final ~1000-fold dilution): 10 mM),NF-kB SEAP reporter activity,RAW-Dual [3]; agonist: LPS (TLR4) 0.1 ug/mL,0.377
same,NF-kB SEAP reporter activity,RAW-Dual [3]; [4],0.204
same,NF-kB SEAP reporter activity,RAW-Dual [3]; [5],0.315
same,NF-kB SEAP reporter activity,RAW-Dual [3]; [6],0.248
Cl.NC(=O)c1cnc(NC2CCCCC2N)nc1Nc1cccc(-n2nccn2)c1 (stereo not given),NF-kB SEAP reporter activity,RAW-Dual [2]; [9],0.258
same,NF-kB SEAP reporter activity,RAW-Dual [2]; [10],0.336
OCc1c[nH]c2ccccc12 (library stock concentration (final ~1000-fold dilution): 10 mM),NF-kB SEAP reporter activity,RAW-Dual [1]; agonist: LPS (TLR4) 0.1 ug/mL,1.1 and 1.21
same,NF-kB SEAP reporter activity,RAW-Dual [1]; [4],0.998 and 1.05
same,NF-kB SEAP reporter activity,RAW-Dual [1]; [5],1.03 and 1
same,NF-kB SEAP reporter activity,RAW-Dual [1]; [6],1.29 and 1.17
O=C(/C=C/c1ccc(CN(CCO)CCc2c[nH]c3ccccc23)cc1)NO,NF-kB SEAP reporter activity,RAW-Dual [2]; [9],2.64
same,NF-kB SEAP reporter activity,RAW-Dual [2]; [10],2.71
OCc1c[nH]c2ccccc12,NF-kB SEAP reporter activity,RAW-Dual [2]; [8],1.03
O=C(/C=C/c1ccc(CN(CCO)CCc2c[nH]c3ccccc23)cc1)NO (library stock concentration (final ~1000-fold dilution): 10 mM),NF-kB SEAP reporter activity,RAW-Dual [3]; agonist: LPS (TLR4) 0.1 ug/mL,5.57
same,NF-kB SEAP reporter activity,RAW-Dual [3]; [4],1.51
same,NF-kB SEAP reporter activity,RAW-Dual [3]; [5],1.46
same,NF-kB SEAP reporter activity,RAW-Dual [3]; [6],1.68
O=C(O)CCc1c[nH]c2ccccc12,NF-kB SEAP reporter activity,RAW-Dual [2]; [7],0.934
same,NF-kB SEAP reporter activity,RAW-Dual [2]; [8],0.964
O=C(O)CCc1c[nH]c2ccccc12 (library stock concentration (final ~1000-fold dilution): 10 mM),NF-kB SEAP reporter activity,RAW-Dual [1]; agonist: LPS (TLR4) 0.1 ug/mL,1.08
same,NF-kB SEAP reporter activity,RAW-Dual [1]; [4],1.06
same,NF-kB SEAP reporter activity,RAW-Dual [1]; [5],1.03
same,NF-kB SEAP reporter activity,RAW-Dual [1]; [6],0.898
